Values joined by “and” are separate entries in the source; they are usually repeats but may differ in a detail not shown here. Identical values can stand only once. Active and inactive are the calls of the source.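 The calls were made as follows, unless noted: active = hit in primary screen, with calcium signal over 5 SD above buffer well mean in both duplicates; inactive = the rest.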
test system: TRPC4 (mouse), co-expressed with 5HT1a in HEK293; assay: calcium flux potentiators in TRPC4/5HT1a cells, confirmation, counter-screen for TRPC4 potentiator project, cell-based, second counter screen, HEK293 TRPC4/5HT1a, Fluo-4 (AID 434979;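 active = signal rise over 3 SD above mean of control wells given weak agonist, in both repeats and first screen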); conditions: Fluo-4 calcium flux, at 10 µM, serotonin added at its EC20 dose; hits give high values

Compound	outcome	potentiation
COc1ccc(-n2c3c(cc(C(=O)NNc4ccccc4)c2=O)C(=O)CC(C)(C)C3)cc1	inactive	
O=C(c1sc2ccccc2c1Cl)N(Cc1ccccc1)C1CCS(=O)(=O)C1 (centres undefined)	inactive	
CN(C)C(CNC(=S)Nc1ccc(Cl)cc1)c1cccnc1 (centres undefined)	inactive	
O=C1/C(=C\c2cc([N+](=O)[O-])ccc2O)SC(=S)N1Cc1ccc(Cl)cc1		21% (active)
Cc1ccc(C(=O)NNC(=S)NC(=O)COc2ccccc2)cc1	inactive	
CCCCCc1c(O)nc(SCCN(C)C)[nH]c1=O	inactive	
CC1CC(C)CN(CCCNS(=O)(=O)c2cc(Br)cc3c2N(C(=O)C2CC2)CC3)C1 (centres undefined)	inactive	
CN1C2C=C(N(CCc3ccccc3)C(=O)c3ccc(Cl)cc3)CC1CC2 (centres undefined)	inactive	
Cc1ccccc1C(=O)NNC(=S)NC(=O)COc1ccccc1	inactive	
CCOC(=O)C1(CC2CCCCO2)CCN(Cc2cc(F)ccc2-n2cccn2)CC1 (centres undefined)	inactive	
Cc1ccc(NC(=O)CCN2CCC(Cc3ccccc3)CC2)cc1	inactive	
CCCn1ncc(CN2CCC(n3nccc3NC(=O)CCc3ccccc3)CC2)c1C	inactive	
Cc1sc2ncnc(NCC(c3ccco3)N(C)C)c2c1C (centres undefined)	inactive	
CCCN(CCC)CCNC(=O)CCC(=O)Nc1ccc2nc(N3CCOCC3)cc(C)c2c1	inactive	
CCN1CCN(c2c(Cl)cccc2NC(=O)c2ccc([N+](=O)[O-])cc2)CC1	inactive	
CN1CCN(c2ccc(NC(=O)c3ccc(-c4cccc([N+](=O)[O-])c4)o3)cc2)CC1	inactive	
OCCC1CN(Cc2ccccc2-c2ccco2)CCN1Cc1ccccc1 (centres undefined)	inactive	
CN(C)C(CNC(=O)NC1CCCCC1)c1cccnc1 (centres undefined)	inactive	
O=C1S/C(=C\c2ccc(N3CCOCC3)o2)C(=O)N1Cc1c(F)cccc1Cl	inactive	
COCCCn1c(N)c(-c2nc3ccccc3n2C)c2nc3ccccc3nc21	inactive	

test system: not listed separately; assay: calcium flux activation in mu-opioid HEK293 cells, confirmation, counter-screen for TRPC4 activator project, cell-based, HEK293 mu-opioid receptor line (AID 449723); conditions: Fluo-4 calcium fluorescence, at 10 µM; hits give high values;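 also: counter screen cells carry the mu-opioid receptor alone and lack TRPC4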

Compound	outcome	activation
COc1ccc(C(CNC(=O)COc2ccccc2OC)N(C)C)cc1OC (centres undefined)	inactive	
COc1ccc(C(CNC(=O)CCOc2ccccc2)N(C)C)cc1 (centres undefined)	inactive	
CN(C)C(CNc1ccc(C(F)(F)F)cn1)c1ccccc1 (centres undefined)	inactive	
Fc1ccc(-n2cc(CNCCc3cccnc3)c(-c3ccccc3Cl)n2)cc1	inactive	
CCOC(=O)c1ccc(NC(=O)NCCc2cnc[nH]2)cc1	inactive	
CN1CCN(C(=O)c2cccn(Cc3c(Cl)cccc3Cl)c2=O)CC1	inactive	
Cc1sc2ncnc(NCC(c3ccccc3)N(C)C)c2c1C (centres undefined)	inactive	
O=C(O)C1C2C=CC(C2)C1C(=O)N1CCN(C/C=C/c2ccccc2)CC1 (centres undefined)	inactive	
CCCCN(CC)CCNC(=O)c1cc2c(-c3ccc(Cl)cc3)nn(C)c2s1	inactive	
O=C(Nc1ccncc1)c1ccc(Cl)c(S(=O)(=O)N2CCc3ccccc32)c1	inactive	
CC(=O)OCC[N+](C)(C)C		101% (active) and 102% (active)
COc1ccc(CCN(C)C(=O)C2CCCN(C3CCN(Cc4ccccc4)CC3)C2)cc1OC (centres undefined)	inactive	
Cc1cc(C)cc(NC(=S)N2CCN(c3ncc(C(F)(F)F)cc3Cl)CC2)c1	inactive	
COc1ccc(C(CNC(=O)Cc2ccc(-c3ccccc3)cc2)N(C)C)cc1 (centres undefined)	inactive	
O=c1c(Cc2ccccc2)c(O)ccn1CCc1cnc[nH]1	inactive	
COc1ccc(C(=O)NNC(=S)NC(=O)c2cccs2)cc1	inactive	
CCC(=O)NC(C)C(c1cccs1)N1CCN(c2ccccc2)CC1 (centres undefined)	inactive	
NCCCNC(=O)c1cc2ccccc2[nH]1	inactive	
Cn1c2ccccc2c(=O)c2c(=O)n(C3CCCCC3)c(-c3ccco3)nc21		68.6% (active)
COc1ccc(-n2c3c(cc(C(=O)NNc4ccccc4)c2=O)C(=O)CC(C)(C)C3)cc1	inactive	

Compound	outcome	activation
O=C(c1sc2ccccc2c1Cl)N(Cc1ccccc1)C1CCS(=O)(=O)C1 (centres undefined)	inactive	
CN(C)C(CNC(=S)Nc1ccc(Cl)cc1)c1cccnc1 (centres undefined)	inactive	
O=C1/C(=C\c2cc([N+](=O)[O-])ccc2O)SC(=S)N1Cc1ccc(Cl)cc1		158% (active)
Cc1ccc(C(=O)NNC(=S)NC(=O)COc2ccccc2)cc1	inactive	
CCCCCc1c(O)nc(SCCN(C)C)[nH]c1=O	inactive	
CC1CC(C)CN(CCCNS(=O)(=O)c2cc(Br)cc3c2N(C(=O)C2CC2)CC3)C1 (centres undefined)	inactive	
CN1C2C=C(N(CCc3ccccc3)C(=O)c3ccc(Cl)cc3)CC1CC2 (centres undefined)	inactive	
Cc1ccccc1C(=O)NNC(=S)NC(=O)COc1ccccc1		43.2% (active)
CCOC(=O)C1(CC2CCCCO2)CCN(Cc2cc(F)ccc2-n2cccn2)CC1 (centres undefined)	inactive	
Cc1ccc(NC(=O)CCN2CCC(Cc3ccccc3)CC2)cc1	inactive	
CCCn1ncc(CN2CCC(n3nccc3NC(=O)CCc3ccccc3)CC2)c1C	inactive	
Cc1sc2ncnc(NCC(c3ccco3)N(C)C)c2c1C (centres undefined)	inactive	
CCCN(CCC)CCNC(=O)CCC(=O)Nc1ccc2nc(N3CCOCC3)cc(C)c2c1	inactive	
CCN1CCN(c2c(Cl)cccc2NC(=O)c2ccc([N+](=O)[O-])cc2)CC1	inactive	
CN1CCN(c2ccc(NC(=O)c3ccc(-c4cccc([N+](=O)[O-])c4)o3)cc2)CC1	inactive	
OCCC1CN(Cc2ccccc2-c2ccco2)CCN1Cc1ccccc1 (centres undefined)	inactive	
CN(C)C(CNC(=O)NC1CCCCC1)c1cccnc1 (centres undefined)	inactive	
O=C1S/C(=C\c2ccc(N3CCOCC3)o2)C(=O)N1Cc1c(F)cccc1Cl	inactive	
COCCCn1c(N)c(-c2nc3ccccc3n2C)c2nc3ccccc3nc21		16.7% (active)

— PubChem BioAssay
